Reference: the supplement of paper PMC8728848
The entries come from a sample that favours the strongest signals as a whole.

Key:
Experiment in all cases: glycan array binding signal (z-score within array); higher = stronger binding
Conditions in all cases: glycan notation: IUPAC condensed, linker removed
[1] = target: Fuc(a1-2)Gal(b1-3)GalNAc
How it was run: (§1)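 From the Consortium for Functional Glycomics database, 3228 arrays were curated, keeping only those whose protein sequence was available. Binding is given as a within-array Z-score averaged across arrays sharing a protein sequence and across linkers. Negative Z-scores can be read as non-binding.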

[2] = target: Fuc(a1-2)Gal(b1-3)GlcNAc(b1-3)[Fuc(a1-2)Gal(b1-3)GlcNAc(b1-6)]GalNAc
How it was run: as §1

[3] = target: Fuc(a1-2)Gal(b1-3)[Fuc(a1-4)]GlcNAc(b1-3)[Fuc(a1-3)[Gal(b1-4)]GlcNAc(b1-6)]Gal(b1-4)Glc
How it was run: as §1

[4] = target: Fuc(a1-2)Gal(b1-4)GlcNAc(b1-2)Man(a1-3)[Fuc(a1-2)Gal(b1-4)GlcNAc(b1-2)Man(a1-6)]Man(b1-4)GlcNAc(b1-4)GlcNAc
How it was run: as §1

[5] = target: Fuc(a1-2)Gal(b1-4)GlcNAc(b1-3)Gal(b1-4)GlcNAc(b1-3)Gal(b1-4)GlcNAc
How it was run: as §1

[6] = target: Fuc(a1-2)Gal(b1-4)[Fuc(a1-3)]GlcNAc(b1-2)[Fuc(a1-2)Gal(b1-4)[Fuc(a1-3)]GlcNAc(b1-4)]Man(a1-3)[Fuc(a1-2)Gal(b1-4)[Fuc(a1-3)]GlcNAc(b1-2)Man(a1-6)]Man(b1-4)GlcNAc(b1-4)GlcNAc
How it was run: as §1

[7] = target: Fuc(a1-2)[Gal(a1-3)]Gal(b1-4)GlcNAc(b1-2)Man(a1-3)[Fuc(a1-2)[Gal(a1-3)]Gal(b1-4)GlcNAc(b1-2)Man(a1-6)]Man(b1-4)GlcNAc(b1-4)GlcNAc
How it was run: as §1

[8] = target: Fuc(a1-2)[Gal(a1-3)]Gal(b1-4)GlcNAc(b1-2)Man(a1-3)[Fuc(a1-2)[Gal(a1-3)]Gal(b1-4)GlcNAc(b1-2)Man(a1-6)]Man(b1-4)GlcNAc(b1-4)[Fuc(a1-6)]GlcNAc
How it was run: as §1

[9] = target: Fuc(a1-2)[GalNAc(a1-3)]Gal(b1-3)GlcNAc
How it was run: as §1

[10] = target: Fuc(a1-2)[GalNAc(a1-3)]Gal(b1-3)GlcNAc(b1-2)Man(a1-3)[Fuc(a1-2)[GalNAc(a1-3)]Gal(b1-3)GlcNAc(b1-2)Man(a1-6)]Man(b1-4)GlcNAc(b1-4)GlcNAc
How it was run: as §1

[11] = target: Fuc(a1-2)[GalNAc(a1-3)]Gal(b1-3)GlcNAc(b1-2)Man(a1-3)[Fuc(a1-2)[GalNAc(a1-3)]Gal(b1-3)GlcNAc(b1-2)Man(a1-6)]Man(b1-4)GlcNAc(b1-4)[Fuc(a1-6)]GlcNAc
How it was run: as §1

[12] = target: Fuc(a1-2)[GalNAc(a1-3)]Gal(b1-4)[Fuc(a1-3)]GlcNAc(b1-3)GalNAc
How it was run: as §1

[13] = target: Fuc(a1-3)[GalNAc(b1-4)]GlcNAc
How it was run: as §1

[14] = target: Gal(a1-3)Gal
How it was run: as §1

[15] = target: Gal(a1-4)Gal(b1-4)Glc
How it was run: as §1

[16] = target: Gal(a1-4)Gal(b1-4)GlcNAc(b1-2)Man(a1-3)[Gal(a1-4)Gal(b1-4)GlcNAc(b1-2)Man(a1-6)]Man(b1-4)GlcNAc(b1-4)GlcNAc
How it was run: as §1

[17] = target: Gal(b1-3)Gal
How it was run: as §1

[18] = target: Gal(b1-3)GlcNAc
How it was run: as §1

[19] = target: Gal(b1-3)GlcNAc(b1-3)Gal(b1-4)GlcNAc(b1-2)Man(a1-3)[Gal(b1-3)GlcNAc(b1-3)Gal(b1-4)GlcNAc(b1-2)Man(a1-6)]Man(b1-4)GlcNAc(b1-4)GlcNAc
How it was run: as §1

[20] = target: Gal(b1-3)[Fuc(a1-4)]GlcNAc(b1-2)Man(a1-3)[Gal(b1-3)[Fuc(a1-4)]GlcNAc(b1-2)Man(a1-6)]Man(b1-4)GlcNAc(b1-4)[Fuc(a1-6)]GlcNAc
How it was run: as §1

[21] = target: Gal(b1-3)[Neu5Ac(b2-6)]GalNAc
How it was run: as §1

[22] = target: Gal(b1-4)GlcNAc(b1-2)Man(a1-6)[Man(a1-3)]Man(b1-4)GlcNAc(b1-4)GlcNAc
How it was run: as §1

[23] = target: Gal(b1-4)GlcNAc(b1-2)[Gal(b1-4)GlcNAc(b1-4)]Man(a1-3)[Gal(b1-4)GlcNAc(b1-2)Man(a1-6)]Man(b1-4)GlcNAc(b1-4)GlcNAc
How it was run: as §1

[24] = target: Gal(b1-4)GlcNAc(b1-2)[Gal(b1-4)GlcNAc(b1-6)]Man(a1-6)[Gal(b1-4)GlcNAc(b1-2)Man(a1-3)]Man(b1-4)GlcNAc(b1-4)GlcNAc
How it was run: as §1

[25] = target: Gal(b1-4)GlcNAc(b1-3)Gal(b1-3)GalNAc
How it was run: as §1

[26] = target: Gal(b1-4)GlcNAc(b1-3)Gal(b1-4)GlcNAc(b1-3)Gal(b1-4)GlcNAc(b1-3)Gal(b1-4)GlcNAc(b1-3)Gal(b1-4)GlcNAc(b1-2)[Gal(b1-4)GlcNAc(b1-3)Gal(b1-4)GlcNAc(b1-3)Gal(b1-4)GlcNAc(b1-3)Gal(b1-4)GlcNAc(b1-3)Gal(b1-4)GlcNAc(b1-6)]Man(a1-6)[Gal(b1-4)GlcNAc(b1-3)Gal(b1-4)GlcNAc(b1-3)Gal(b1-4)GlcNAc(b1-3)Gal(b1-4)GlcNAc(b1-3)Gal(b1-4)GlcNAc(b1-2)Man(a1-3)]Man(b1-4)GlcNAc(b1-4)[Fuc(a1-6)]GlcNAc
How it was run: as §1

[27] = target: Gal(b1-4)GlcNAc(b1-6)Gal(b1-4)GlcNAc
How it was run: as §1

[28] = target: Gal(b1-4)GlcNAc6P
How it was run: as §1

[29] = target: Gal3S(b1-4)GlcNAc
How it was run: as §1

[30] = target: Gal4S6S(b1-4)GlcNAc
How it was run: as §1

[31] = target: GalNAc(a1-3)GalNAc
How it was run: as §1

[32] = target: GalNAc(a1-3)GalNAc(b1-3)Gal(a1-4)Gal(b1-4)GlcNAc
How it was run: as §1

[33] = target: Glc(b1-4)Glc
How it was run: as §1

[34] = target: GlcNAc(a1-4)Gal(b1-4)GlcNAc
How it was run: as §1

[35] = target: GlcNAc(a1-4)Gal(b1-4)GlcNAc(b1-3)Gal(b1-4)GlcNAc
How it was run: as §1

[36] = target: GlcNAc(b1-2)[GlcNAc(b1-4)]Man(a1-3)[GlcNAc(b1-4)][GlcNAc(b1-2)[GlcNAc(b1-6)]Man(a1-6)]Man(b1-4)GlcNAc(b1-4)[Fuc(a1-6)]GlcNAc
How it was run: as §1

[37] = target: GlcNAc(b1-2)[GlcNAc(b1-6)]Man(a1-6)[GlcNAc(b1-2)Man(a1-3)]Man(b1-4)GlcNAc(b1-4)[Fuc(a1-6)]GlcNAc
How it was run: as §1

[38] = target: GlcNAc(b1-4)Gal(b1-4)GlcNAc
How it was run: as §1

[39] = target: GlcNAc(b1-6)Gal(b1-4)GlcNAc
How it was run: as §1

[40] = target: Man(a1-6)Man
How it was run: as §1

[41] = target: Neu5Ac(a2-3)Gal(b1-3)GlcNAc(b1-2)Man(a1-3)[GlcNAc(b1-4)][Neu5Ac(a2-3)Gal(b1-3)GlcNAc(b1-2)Man(a1-6)]Man(b1-4)GlcNAc(b1-4)GlcNAc
How it was run: as §1

[42] = target: Neu5Ac(a2-3)Gal(b1-3)GlcNAc6S
How it was run: as §1

[43] = target: Neu5Ac(a2-3)Gal(b1-4)GlcNAc(b1-3)Gal(b1-4)GlcNAc(b1-3)Gal(b1-4)GlcNAc(b1-2)Man(a1-3)[Neu5Ac(a2-3)Gal(b1-4)GlcNAc(b1-3)Gal(b1-4)GlcNAc(b1-3)Gal(b1-4)GlcNAc(b1-2)Man(a1-6)]GalNAc
How it was run: as §1

[44] = target: Neu5Ac(a2-3)Gal(b1-4)GlcNAc(b1-3)Gal(b1-4)GlcNAc(b1-3)[Neu5Ac(a2-3)Gal(b1-4)GlcNAc(b1-3)Gal(b1-4)GlcNAc(b1-6)]GalNAc
How it was run: as §1

[45] = target: Neu5Ac(a2-3)Gal6S(b1-4)GlcNAc
How it was run: as §1

[46] = target: Neu5Ac(a2-3)[GalNAc(b1-4)]Gal(b1-4)GlcNAc(b1-3)GalNAc
How it was run: as §1

[47] = target: Neu5Ac(a2-6)Gal(b1-4)GlcNAc(b1-6)[Gal(b1-3)]GalNAc
How it was run: as §1

[48] = target: Neu5Ac(a2-8)Neu5Ac(a2-3)Gal(b1-4)GlcNAc
How it was run: as §1

[49] = target: Neu5Ac9Ac(a2-3)Gal(b1-4)GlcNAc
How it was run: as §1

B1: PX15618B-bfa-464-25-464 (Bacteroides fragilis) (protein)
chain: DQEPPLYVNENDIFTSPTRIEATLNGLYAAIKNTGTKSLMGGKSYLVFDNRGDDVINISNNLVTLFNTYNMNVGITDAENADTWTYAYLAINKVNTFLQSLEGAREVAGENYDRYVQEAKFVRALAYYYLNNLYPTPYSVNPDAKSVPLRLTAEAGTENNNMPRSTVKQIYEHILSDLENISALDTEVNTYTGVTHATQAAANMLKMRVYMAMNEWDKAITAGELVTGYSLPEDVTLIYKAPYFSQESIFSLPMADTNIPNTQQSLAEYYYDGKIMLIDTKSGIMSKPDYSLATDKRIIAFKGEKDLLMKFTDAKTKLQWVPIFRYAETLLDLAECYANKAGGEATAKSLLKQVRGRSVDAATDPLNIDNLSGDALKEAIYNEKRLEFIGEGIRGIDIMRRGEHFIKVGENETINVGPSDEKYTWPIPQVELLLNKDINK
- glycan array binding signal (z-score) [1]: -0.355
- glycan array binding signal (z-score) [2]: 1.41
- glycan array binding signal (z-score) [3]: -0.516
- glycan array binding signal (z-score) [4]: 8.2
- glycan array binding signal (z-score) [5]: 0.251
- glycan array binding signal (z-score) [6]: 4.25
- glycan array binding signal (z-score) [7]: 1.41
- glycan array binding signal (z-score) [8]: -0.101
- glycan array binding signal (z-score) [9]: -0.308
- glycan array binding signal (z-score) [10]: 0.241
- glycan array binding signal (z-score) [11]: 0.028
- glycan array binding signal (z-score) [12]: 0.311
- glycan array binding signal (z-score) [13]: 1.31
- glycan array binding signal (z-score) [14]: 0.348
- glycan array binding signal (z-score) [15]: 0.822
- glycan array binding signal (z-score) [16]: -0.514
- glycan array binding signal (z-score) [17]: 0.33
- glycan array binding signal (z-score) [18]: 1.37
- glycan array binding signal (z-score) [19]: -0.678
- glycan array binding signal (z-score) [20]: 0.153
- glycan array binding signal (z-score) [21]: -0.017
- glycan array binding signal (z-score) [22]: 0.248
- glycan array binding signal (z-score) [23]: 0.511
- glycan array binding signal (z-score) [24]: 2.66
- glycan array binding signal (z-score) [25]: -0.13
- glycan array binding signal (z-score) [26]: 19.3
- glycan array binding signal (z-score) [27]: 0.086
- glycan array binding signal (z-score) [28]: -0.626
- glycan array binding signal (z-score) [29]: -0.305
- glycan array binding signal (z-score) [30]: -0.852
- glycan array binding signal (z-score) [31]: -0.504
- glycan array binding signal (z-score) [32]: -0.273
- glycan array binding signal (z-score) [33]: -0.138
- glycan array binding signal (z-score) [34]: -0.125
- glycan array binding signal (z-score) [35]: -0.455
- glycan array binding signal (z-score) [36]: 0.399
- glycan array binding signal (z-score) [37]: 0.701
- glycan array binding signal (z-score) [38]: 1.25
- glycan array binding signal (z-score) [39]: -0.393
- glycan array binding signal (z-score) [40]: 0.302
- glycan array binding signal (z-score) [41]: 0.609
- glycan array binding signal (z-score) [42]: -0.374
- glycan array binding signal (z-score) [43]: 3.29
- glycan array binding signal (z-score) [44]: 0.164
- glycan array binding signal (z-score) [45]: -0.187
- glycan array binding signal (z-score) [46]: 0.625
- glycan array binding signal (z-score) [47]: 1.16
- glycan array binding signal (z-score) [48]: -0.48
- glycan array binding signal (z-score) [49]: 0.409
